The values that follow come from the supplement of paper PMC9446081.

SMILES strings stand for the structures. Out of some 39,000 compounds screened, about 220 (0.56%) showed activity. The full list was thinned out, with actives kept by preference.
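Further: Wild-type cells incubated without shaking, value is the mean of two biological replicates.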

The test deals with Escherichia coli K-12 BW25113. Briefly: relative growth (OD600 normalised to plate interquartile mean) (fraction); higher = less growth inhibition, active = 0.2 or less. Particulars: 50 µM; LB; incubation time: overnight (16-24 h).
As for `CC(C)CCCC(=O)N[C@@H](CCNCS(=O)(=O)O)C(=O)N[C@H](C(=O)N[C@@H](CCNCS(=O)(=O)O)C(=O)N[C@H]1CCNC(=O)[C@H]([C@@H](C)O)NC(=O)[C@H](CCNCS(=O)(=O)O)NC(=O)[C@H](CCNCS(=O)(=O)O)NC(=O)[C@H](CC(C)C)NC(=O)[C@H](CC(C)C)NC(=O)[C@H](CCNCS(=O)(=O)O)NC1=O)[C@@H](C)O`, the relative growth was 0.0299 (active). As to `COc1ccc2cc1Oc1ccc(cc1)CC1c3c(cc4c(c3Oc3cc5c(cc3OC)CCN(C)C5C2)OCO4)CCN1C` (centres undefined), the relative growth was 0.844 (inactive).

In the case of `CCc1nnc(N)[nH]1`, the relative growth is 0.947 (inactive). The figure for `Nc1nc(=O)c2ncn(COCCO)c2[nH]1` is 1 (inactive); for `COC1(NC(=O)CSCC#N)C(=O)N2C(C(=O)[O-])=C(CSc3nnnn3C)CSC21.[Na+]` (centres undefined) it is 0.0458 (active); for `COc1ccc(C(=O)Nc2ccc3c(c2)C(=O)N(C)[C@@H]2CC[C@H](CC(=O)NCC4CC4)O[C@@H]2CO3)cc1` it is 0.982 (inactive). In the case of `CC[C@@H](O)C[C@H]1CC[C@H]([C@@H](C)C(=O)O[C@@H](C)C[C@H]2CC[C@H]([C@@H](C)C(=O)O[C@@H](C)C[C@H]3CC[C@H]([C@@H](C)C(=O)O[C@@H](C)C[C@H]4CC[C@H]([C@@H](C)C(=O)O)O4)O3)O2)O1`, the relative growth is 1.06 (inactive). The figure for `NCC1OC(OC2C(CO)OC(OC3C(O)C(N)CC(N)C3OC3OC(CO)C(O)C(O)C3N)C2O)C(N)C(O)C1O.O=S(=O)(O)O` (centres undefined) is 0.915 (inactive); for `CC[C@@H]1OC(=O)[C@H](C)[C@@H](O[C@H]2C[C@@](C)(OC)[C@@H](O)[C@H](C)O2)[C@H](C)[C@@H](O[C@@H]2O[C@H](C)C[C@H](N(C)C)[C@H]2O)[C@](C)(O)C[C@@H](C)/C(=N\OCOCCOC)[C@H](C)[C@@H](O)[C@]1(C)O` it is 0.165 (active).

In the case of `CCOC(=O)[C@@H](C)n1ncn2cccc2c1=O`, the relative growth is 1.01 (inactive).

With `CO[C@H]1C[C@@H]2CC[C@@H](C)[C@@](O)(O2)C(=O)C(=O)N2CCCC[C@H]2C(=O)O[C@H]([C@H](C)C[C@@H]2CC[C@@H](OP(C)(C)=O)[C@H](OC)C2)CC(=O)[C@H](C)/C=C(\C)[C@@H](O)[C@@H](OC)C(=O)[C@H](C)C[C@H](C)/C=C/C=C\C=C\1C`, the relative growth is 0.837 (inactive). For the compound `CC[C@H]1OC(=O)C[C@@H](O)[C@H](C)[C@@H](O[C@@H]2O[C@H](C)C[C@H](N(C)C)[C@H]2O)[C@@H](CC=O)C[C@@H](C)C(=O)/C=C/[C@]2(C)O[C@H]2[C@@H]1C`, the relative growth is 0.149 (active). For the compound `CNC1C(OC2C(OC3C(O)C(O)C(NC(=N)N)C(O)C3NC(=N)N)OC(C)C2(O)C=O)OC(CO)C(O)C1O.O=S(=O)(O)O` (centres undefined) [STREPTOMYCIN SULFATE [5mM; 10% aq DMSO + 5mM ethanolamine]], the relative growth was 1.11 (inactive).

On to `COCCOC(=O)N1C(=O)[C@@]2(c3cc(C#CCCO)ccc31)[C@H](C(=O)Nc1nc3ccccc3s1)[C@H]1C(=O)O[C@H](c3ccccc3)[C@H](c3ccccc3)N1[C@@H]2c1ccc(O)cc1`, for which the relative growth is 1.02 (inactive).

On to `NC1(C(=O)O)CC1`, for which the relative growth was 0.988 (inactive). To `O=C1OCCN1N=Cc1ccc([N+](=O)[O-])o1` belongs 0.0457 (active); to `CN[C@H]1CC[C@@H](c2ccc(Cl)c(Cl)c2)c2ccccc21`, 0.868 (inactive); to `CCC(=O)Nc1ccc(Cl)cc1`, 1 (inactive). For the compound `C=C1c2cccc(O)c2C(=O)C2=C(O)[C@]3(O)C(O)=C(C(N)=O)C(=O)[C@@H](N(C)C)[C@@H]3[C@@H](O)[C@H]12`, the relative growth was 0.225 (inactive). `C[C@H](CO)N1C[C@H](C)[C@@H](CN(C)C(=O)Nc2ccc(C(F)(F)F)cc2)Oc2ccc(NS(=O)(=O)c3ccc(Cl)cc3)cc2CC1=O`: the relative growth is 0.982 (inactive). With `COCCNC(=O)C[C@H]1C[C@H]2c3cc(NS(C)(=O)=O)ccc3O[C@H]2[C@H](CO)O1`, the relative growth is 1.01 (inactive).

For the compound `C[C@@H]1CCCCO[C@@H](CN(C)C(=O)C2CCCCC2)[C@H](C)CN([C@H](C)CO)C(=O)c2cc(NS(=O)(=O)c3ccccc3)ccc2O1`, the relative growth was 0.989 (inactive).

For `COCCOC(=O)N1C(=O)[C@@]2(c3cc(C#Cc4ccc(OC)cc4)ccc31)[C@H](C(=O)N1CCN(c3ncccn3)CC1)[C@H]1C(=O)O[C@H](c3ccccc3)[C@H](c3ccccc3)N1[C@@H]2c1ccccc1OCCO`, the relative growth is 1.07 (inactive). In the case of `COc1oc(C(=O)NC2CCCCC2)c(-c2ccc(Cl)cc2)c1S(=O)(=O)c1cccc(Cl)c1`, the relative growth was 0.914 (inactive). Regarding `CC(=O)N[C@H](C)c1cn(C)nc1C`, the relative growth is 1.03 (inactive). Consider `[N-]=[N+]=Nc1ccccc1C[C@@]1(C(=O)NC[C@@H](O)CO)N=C(c2ccc(OCCCO)cc2)O[C@@H]1c1ccccc1`, for which the relative growth was 1 (inactive). For the compound `CC(=O)N1CCN(C(=O)C(=O)NC[C@H](c2ccc(N(C)C)cc2)N2CCOCC2)CC1`, the relative growth was 0.989 (inactive). Take `C[C@H]1CN([C@@H](C)CO)C(=O)c2cc(NC(=O)Cn3cnnn3)ccc2O[C@@H]1CN(C)Cc1ccncc1`: the relative growth was 1.02 (inactive). Consider `CC1(C)S[C@@H]2[C@H](NC(=O)[C@H](N)c3ccccc3)C(=O)N2[C@H]1C(=O)OCOC(=O)[C@@H]1N2C(=O)C[C@H]2S(=O)(=O)C1(C)C`, for which the relative growth was 0.107 (active). On to `C[C@H](CO)N1C[C@H](C)[C@@H](CN(C)S(=O)(=O)c2cn(C)cn2)Oc2ccc(NC(=O)Nc3ccc(F)cc3)cc2CC1=O`, for which the relative growth was 0.986 (inactive). On to `COC(=O)[C@@H](NC(=O)c1cccc(NC=O)c1O)[C@@H](C)O`, for which the relative growth is 1.04 (inactive). Regarding `Cc1cc(C)c(NC(=O)[C@@H](N)Cc2ccccc2)c(Cl)c1`, the relative growth was 1.02 (inactive). For the compound `O=c1[nH]c(=O)n(C2CC(O)C(CO)O2)cc1F` (centres undefined), the relative growth is 0.0526 (active). For the compound `COc1ccc(-c2c(C)oc3ccc(Cl)cc23)cc1`, the relative growth was 0.992 (inactive). Take `CC(NCCCc1cccc(C(F)(F)F)c1)c1cccc2ccccc12.Cl` (centres undefined): the relative growth is 0.0467 (active).

Turning to `CN(C)c1ccc(O)c2c1CC1CC3C(N(C)C)C(O)=C(C(N)=O)C(=O)C3(O)C(O)=C1C2=O.Cl` (centres undefined), the relative growth was 0.0626 (active). For the compound `Oc1c(I)cc(Cl)c2cccnc12`, the relative growth is 0.463 (inactive).

In the case of `CN(C)CCN1CCc2ncc(Cn3cncn3)n2CC1`, the relative growth is 0.99 (inactive). Regarding `CN(C)c1cc(CNCC(C)(C)C)c(O)c2c1C[C@H]1C[C@H]3[C@H](N(C)C)C(=O)[C@H](C(N)=O)C(=O)[C@@]3(O)C(=O)[C@@H]1C2=O`, the relative growth is 0.0692 (active).
